Laboratory results: PubChem BioAssay AID485281 (National Center for Advancing Translational Sciences (NCATS), 2010)
Screen size: about 350,000 compounds; about 260 (0.074%) were called active. Roughly 8% stayed inconclusive and do not appear here. The entries come from a sample that favours actives as a whole. Values without a mark were called inactive. Calls follow the shape of the dose curve; as a rule, active = well fitted inhibition curve with a large enough effect; inconclusive = small, poorly fitted or top-dose-only effect; inactive = no such curve, though single readings can be large or run the other way.

Biological target: Ferritin light chain (Equus caballus) (UniProt P02791)
Test: qHTS Assay for Identification of Novel General Anesthetics; also: nearly all actives have a fitted effect of over 20% in size
Conditions: apoferritin/1-aminoanthracene competitive binding, fluorescence; series mostly up to 77.5 µM; activity change, negative = displacement: at the top concentration
Text: Source: NIH Chemical Genomics Center [NCGC]
Assay Submitter: Roderic Eckenhoff, University of Pennsylvania
Screening Center PI: Christopher P. Austin, NIH
Probe Development: NIH Chemical Genomics Center [NCGC]
Anesthetic development has remained a largely empirical process. There are growing concerns about the cognitive effects of known general anesthetics and acceleration of the onset of neurodegenerative disease. The compounds' toxicity and multiple specific binding targets in the mammalian brain [4] has made them less attractive as drug leads. In this assay, a GABAergic mimetic model system, apoferritin and a profluorescent 1-aminoanthracene ligand (1-AMA), was used to construct a competitive binding assay for identification of novel general anesthetics. The assay was validated for 1-AMA using other known anesthetics, such as isoflurane (CID:3763) and propofol (CID: 4943), [6].
[1] S.L. Bianchi, T. Tran, C. Liu, S. Lin, Y. Li, J.M. Keller, R.G. Eckenhoff, and M.F. Eckenhoff, Brain and behavior changes in 12-month-old Tg2576 and nontransgenic mice exposed to anesthetics. Neurobiol Aging 29 (2008) 1002-10.
[2] Z. Xie, Y. Dong, U. Maeda, R.D. Moir, W. Xia, D.J. Culley, G. Crosby, and R.E. Tanzi, The inhalation anesthetic isoflurane induces a vicious cycle of apoptosis and amyloid beta-protein accumulation. J Neurosci 27 (2007) 1247-54.
[3] P. Honegger, and J.M. Matthieu, Selective toxicity of the general anesthetic propofol for GABAergic neurons in rat brain cell cultures.
[4] M.F. Eckenhoff, K. Chan, and R.G. Eckenhoff, Multiple specific binding targets for inhaled anesthetics in the mammalian brain. J Pharmacol Exp Ther 300 (2002) 172-9.
[5] C.A. Butts, J. Xi, G. Brannigan, A.A. Saad, S.P. Venkatachalan, R.A. Pearce, M.L. Klein, R.G. Eckenhoff, and I.J. Dmochowski, Identification of a fluorescent general anesthetic, 1-aminoanthracene. Proc Natl Acad Sci U S A 106 (2009) 6501-6.
[6] W.A. Lea, J. Xi, A. Jadhav, L. Lu, C.P. Austin, A. Simeonov, and R.G. Eckenhoff, A high-throughput approach for identification of novel general anesthetics. PLoS One 4 (2009) e7150.
Three uL of reagents (free 1-AMA (50% saturated solution of 1-aminoanthracene
in PBS) in columns 3, 4 as negative control and 1-AMA/apoferritin mixture (10 uM horse-spleen apoferritin in 50% saturated 1-aminoanthracene in PBS) in columns 1, 2, 5-48) was dispensed into 1536-well Greiner black assay plates. Compounds (23 nL) were transferred via Kalypsys pintool equipped with 1,536-pin array (10 nL slotted pins, V&P Scientific, San Diego, CA). Titration of the positive control, propofol, were delivered via pin transfer from separate control plates to the 2nd column of each assay plate. The starting concentration of the control, dissolved in DMSO, was at 160 mM, followed by two-fold dilution points in duplicate, for a total of 16 concentrations. The plates were incubated for 10 min at room temperature, and then read on an EnVision HTS multilabel reader (Perkin-Elmer, Waltham, MA) (end point read, 3 min/plate) using Fura2 BFP excitation filter (380 nm, bandwidth 10 nm) and fluorescein emission filter (535 nm, bandwidth 25 nm) set. A LANCE/DELFIA dichroic mirror with a cutoff wavelength at 400 nm was used to maximize signal accuracy and strength. Vehicle-only plates, with DMSO being pin-transferred to the entire column 5-48 compound area, were inserted uniformly at the beginning and the end of each library in order to monitor for and record any shifts in the background. Activity was computed as the normalized fluorescence response relative to free 1-AMA and 1-AMA/apoferritin complex values. Concentration-effect relationships were derived by using curve fitting algorithms developed in-house (http://ncgc.nih.gov/pub/openhts/). A four parameter Hill equation was fitted to the concentration-response data by minimizing the residual error between the modeled and observed responses.
% is scaled to controls: 0 for no effect and ±100 for the full control effect; potency is read from the fitted curve at half-maximal effect.

Sequence of Ferritin light chain (Equus caballus) (P02791 2-175 limits assumed): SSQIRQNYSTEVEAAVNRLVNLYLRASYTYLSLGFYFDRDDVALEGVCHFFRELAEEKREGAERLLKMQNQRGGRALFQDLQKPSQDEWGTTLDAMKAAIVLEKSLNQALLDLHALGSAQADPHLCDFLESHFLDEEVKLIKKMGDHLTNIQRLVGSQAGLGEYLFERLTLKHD

Question: With O=C(O)c1c(CNCc2cccc(F)c2)c2ccccc2n1Cc1ccccc1 as the compound, how does the “activity change, negative = displacement” value read?
Answer: -21.5%

Question: For CCOC(=O)Cn1c(=O)n(C2CCCCC2)c2nc(-c3cccc(OC)c3)nc(C(N)=O)c21, which “activity change, negative = displacement” value is on record?
Answer: 8.75%

Question: How did the “activity change, negative = displacement” value turn out when O=C(Nc1ccccc1F)C(c1ccccc1)N1Cc2ccccc2C1=O (stereo not drawn) was run?
Answer: -7.39%

Question: Which “activity change, negative = displacement” value does the source give for COc1ccc(N2CCN(c3nc(-c4ccccc4F)nc4ccccc34)CC2)cc1 here?
Answer: 2.92%

Question: How did the “activity change, negative = displacement” value turn out when CCN1CCN(c2ncc3c(n2)CC(c2ccccc2O)CC3=O)CC1 (stereo not drawn) was run?
Answer: -14.1%

Question: With CCc1cccc(NC(=O)CSc2nccn2C)c1 as the compound, how does the “activity change, negative = displacement” value read?
Answer: -12.6%

Question: Which “activity change, negative = displacement” value does the source give for O=C(Nc1ccc(NC(=O)c2cccs2)cc1)c1ccc2ccccc2c1 here?
Answer: 8.46%

Question: With COc1ccc(Cl)cc1NC(=O)CCn1c(=O)c2cccn2c2ccccc21 as the compound, how does the “activity change, negative = displacement” value read?
Answer: 1.18%

Question: CCOc1ccc(C(=O)Nc2ccc3nc4c(c(Nc5ccccc5OC)c3c2)CCCC4)cc1 was tested. Which “activity change, negative = displacement” value did it give?
Answer: -7.47%

Question: How did the “activity change, negative = displacement” value turn out when Cc1ccc(Cl)cc1NC(=O)C(C)n1nnc2sc(-c3ccccc3)cc2c1=O (stereo not drawn) was run?
Answer: 6.14%

Question: Cc1ccc2nc(-c3ccc(C)c(NC(=O)Cc4ccccc4)c3)oc2c1 was tested. Which “activity change, negative = displacement” value did it give?
Answer: -0.615%

Question: How did the “activity change, negative = displacement” value turn out when COc1ccc(OCC(=O)Nc2cccc(C(=O)OCc3cc(=O)n4nc(C)sc4n3)c2)cc1 was run?
Answer: 52.4%

Question: Which “activity change, negative = displacement” value does the source give for Cc1ccc(F)c(NC(=O)CCOc2ccccc2C)c1 here?
Answer: -17.2%

Question: Cc1ccc(NC(=O)c2ccc3[nH]c(C)cc(=O)c3c2)c(C)c1 was tested. Which “activity change, negative = displacement” value did it give?
Answer: -7.2%

Question: For COc1cc(NC(=O)c2cc3ccc4cccnc4c3[nH]2)cc(OC)c1OC, which “activity change, negative = displacement” value is on record?
Answer: -13.1%

Question: Which “activity change, negative = displacement” value does the source give for Nc1ccc(C(=O)OCC(=O)NC2CCS(=O)(=O)C2)cc1[N+](=O)[O-] (stereo not drawn) here?
Answer: -8.39%

Question: How did the “activity change, negative = displacement” value turn out when CC(=O)N1CCCc2cc(S(=O)(=O)N3CCC(C(=O)NCc4ccc(C)cc4)CC3)ccc21 was run?
Answer: -10.5%

Question: With O=C(NCC12CC3CC(CC(C3)C1)C2)c1cc2nc(-c3ccccc3)cc(C(F)(F)F)n2n1 as the compound, how does the “activity change, negative = displacement” value read?
Answer: -6.46%

Question: With Cc1ccc(C(=O)Nc2ccc(OCc3cc(=O)n4c5c(sc4n3)CCCC5)cc2)cc1 as the compound, how does the “activity change, negative = displacement” value read?
Answer: -0.406%

Question: For Cc1ccc(C(=O)N2CCCC2)c(F)c1F, which “activity change, negative = displacement” value is on record?
Answer: -14.7%

Question: Which “activity change, negative = displacement” value does the source give for Cc1ccc2oc3c(c(=O)c2c1)C(c1ccc([N+](=O)[O-])cc1)N(CCCN1CCOCC1)C3=O (stereo not drawn) here?
Answer: 2.9%

Question: CCc1cnc2c(c1SCC(=O)c1ccccc1)c(=O)n(C)c(=O)n2C was tested. Which “activity change, negative = displacement” value did it give?
Answer: -10.2%

Question: How did the “activity change, negative = displacement” value turn out when CCCn1c2ccccc2c2cnn(CC(=O)N(C)c3ccccc3CC)c(=O)c21 was run?
Answer: 90.4%

Question: Which “activity change, negative = displacement” value does the source give for CC(C)c1ccc(OCC(=O)N(Cc2ccc(N(C)C)cc2)C2CCS(=O)(=O)C2)cc1 (stereo not drawn) here?
Answer: 0.697%

Question: Which “activity change, negative = displacement” value does the source give for CC(=O)c1cccc(NC(=O)c2nc(-c3ccccc3)n(-c3cccc(C)c3)n2)c1 here?
Answer: -12%

Question: How did the Potency turn out when Cc1c(Br)cc(C(=O)N2CCCCCC2)c(C)c1C was run?
Answer: 10 µM (active)

Question: CC1Cc2ccccc2N1C(=O)CSc1nnc(C2CC2)n1C (stereo not drawn) was tested. Which “activity change, negative = displacement” value did it give?
Answer: -5.61%

Question: Which “activity change, negative = displacement” value does the source give for CCc1ccc(NC(=O)c2cc3c(=O)n(Cc4cccnc4)ccc3nc2C)cc1 here?
Answer: -2.71%

Question: With O=C(CCC(=O)N1CC2CCCN2c2ccccc21)NCc1ccccc1Cl (stereo not drawn) as the compound, how does the “activity change, negative = displacement” value read?
Answer: -0.193%

Question: For CCCOc1ccc(C2c3c(oc4cc(C)c(C)cc4c3=O)C(=O)N2CCCN2CCOCC2)cc1 (stereo not drawn), which Potency is on record?
Answer: 35.5 µM (active)

Question: Which “activity change, negative = displacement” value does the source give for CSc1ccc(C2c3c(oc4ccccc4c3=O)C(=O)N2CCCN2CCOCC2)cc1 (stereo not drawn) here?
Answer: -3.91%

Question: COc1ccc(C2Sc3ccccc3NC3=C2C(=O)c2ccccc23)c(OC)c1OC (stereo not drawn) was tested. Which “activity change, negative = displacement” value did it give?
Answer: -0.239%

Question: For Cc1c(-c2nsc(NC(=O)c3cccc(Cl)c3)n2)nnn1-c1ccccc1C(F)(F)F, which “activity change, negative = displacement” value is on record?
Answer: -23.3%

Question: With COc1ccc(Br)cc1C1CC(=O)Nc2c1c(C)nn2-c1nc(C)cc(C)n1 (stereo not drawn) as the compound, how does the “activity change, negative = displacement” value read?
Answer: 3.29%

Question: How did the “activity change, negative = displacement” value turn out when CCOc1cc(C2c3c(-c4ccc(Br)cc4)n[nH]c3C(=O)N2c2ccc(Cl)cc2)ccc1O (stereo not drawn) was run?
Answer: -6.72%

Question: How did the “activity change, negative = displacement” value turn out when O=C(NCc1ccccc1)C(=O)NCC(c1ccco1)S(=O)(=O)c1ccc(Cl)cc1 (stereo not drawn) was run?
Answer: 0.676%

Question: With CCc1ccc(NC(=O)C2CCCN2S(=O)(=O)c2ccc3nc(-c4ccccc4)[nH]c3c2)cc1 (stereo not drawn) as the compound, how does the “activity change, negative = displacement” value read?
Answer: 45.5%

Question: How did the “activity change, negative = displacement” value turn out when CSc1ccc(CCNC(=O)c2ccc3c(c2)nc2n3CCOC2)cc1 was run?
Answer: 2.01%

Question: How did the “activity change, negative = displacement” value turn out when COc1ccc(-c2noc(CSc3nc4ccc(C)cc4[nH]3)n2)cc1 was run?
Answer: -17.7%

Question: Which “activity change, negative = displacement” value does the source give for Nc1nc(SC23CC4CC(CC(C4)C2)C3)ns1 here?
Answer: -7.75%

Question: COc1ccc(NC(=O)c2ccco2)cc1NC(=O)COc1ccc(C)c(C)c1 was tested. Which “activity change, negative = displacement” value did it give?
Answer: -12.7%

Question: c1ccc2c(NC3C4CC5CC(C4)CC3C5)nc(N3CCOCC3)nc2c1 (stereo not drawn) was tested. Which “activity change, negative = displacement” value did it give?
Answer: 89.7%

Question: For Cn1c(C(=O)N2CCC(C(=O)N3CCN(c4ccccc4)CC3)CC2)cc2sccc21, which “activity change, negative = displacement” value is on record?
Answer: 1.34%

Question: How did the “activity change, negative = displacement” value turn out when CC1Cc2ccccc2N1C(=O)CSc1nc2ccccc2o1 (stereo not drawn) was run?
Answer: -12.6%

Question: For CCC(=O)N1CCc2cc(S(=O)(=O)NC(Cc3ccccc3)C(=O)NCc3ccccc3)ccc21 (stereo not drawn), which “activity change, negative = displacement” value is on record?
Answer: -3.69%

Question: Cc1ccc2occ(/C=N/NC(=O)c3ccccc3C)c(=O)c2c1 was tested. Which Potency did it give?
Answer: 25.1 µM (active)

Question: CC(C)c1ccc(NC(=O)c2ccc(Cn3nc(N4CCN(c5ccccc5)CC4)ccc3=O)o2)cc1 was tested. Which “activity change, negative = displacement” value did it give?
Answer: -20.7%

Question: Which “activity change, negative = displacement” value does the source give for COc1ccc(CCNC(=O)c2ccc3c(c2)nc(C)n3-c2ccc(Br)cc2)cc1OC here?
Answer: -10.5%

Question: How did the “activity change, negative = displacement” value turn out when COc1cc(C(=O)Nc2ccc(-n3c(C)nc4ccccc4c3=O)cc2)cc(OC)c1OC was run?
Answer: 5.65%

Question: How did the “activity change, negative = displacement” value turn out when O=C(c1cnn(-c2ccc(F)cc2)c1-n1cccc1)N1CCN(c2ccc(F)cc2)CC1 was run?
Answer: 5.79%

Question: Cc1cc(OCC(=O)NCC2(N(C)C)CCCCC2)cc(C)c1Cl was tested. Which “activity change, negative = displacement” value did it give?
Answer: -9.9%

Question: For O=S(=O)(NCC(c1ccccc1)N1CCc2ccccc21)c1ccccc1 (stereo not drawn), which “activity change, negative = displacement” value is on record?
Answer: 51.7%

Question: O=S(=O)(c1ccccc1)c1nc(-c2ccc(Cl)cc2Cl)oc1N1CCCCC1 was tested. Which “activity change, negative = displacement” value did it give?
Answer: 643%

Question: How did the “activity change, negative = displacement” value turn out when CCCNC(=O)c1ccc2c(c1)ncn2-c1ccc(C)cc1C was run?
Answer: -7.08%

Question: How did the “activity change, negative = displacement” value turn out when CCN(CC)c1ccc(NC(=O)CN2CCN(CC(=O)Nc3ccc(Cl)cc3)CC2)cc1 was run?
Answer: -11%

Question: c1cnc(NC2C3CC4CC(C3)CC2C4)nc1 (stereo not drawn) was tested. Which Potency did it give?
Answer: 5.62 µM (active)

Question: With O=c1cc2nc(-c3ccccc3)nc(SCCOc3ccc(Cl)cc3)n2[nH]1 as the compound, how does the “activity change, negative = displacement” value read?
Answer: -0.698%

Question: CCOc1ccc(NC(=O)c2c(NC(=O)Cc3ccccc3)sc3c2CCCCC3)cc1 was tested. Which “activity change, negative = displacement” value did it give?
Answer: -5.25%
